Bioassay records as filed in PubChem BioAssay.
An excerpt weighted towards active compounds, which were near 2.2% of everything screened.
p47phox inh: blocks human p47phox regulatory protein of NADPH oxidases; AID 1274; inhibition, % at 24.7 µM; p47phox/p22phox peptide binding, fluorescence polarization, 2 h; P14598; actives 0.53% (n = 220,000);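 active means inhibition above about 30%, limit read from the data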;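 further: 0% = p47phox with labelled peptide and 100% = labelled peptide alone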
Target sequence (P14598 whole entry, looked up): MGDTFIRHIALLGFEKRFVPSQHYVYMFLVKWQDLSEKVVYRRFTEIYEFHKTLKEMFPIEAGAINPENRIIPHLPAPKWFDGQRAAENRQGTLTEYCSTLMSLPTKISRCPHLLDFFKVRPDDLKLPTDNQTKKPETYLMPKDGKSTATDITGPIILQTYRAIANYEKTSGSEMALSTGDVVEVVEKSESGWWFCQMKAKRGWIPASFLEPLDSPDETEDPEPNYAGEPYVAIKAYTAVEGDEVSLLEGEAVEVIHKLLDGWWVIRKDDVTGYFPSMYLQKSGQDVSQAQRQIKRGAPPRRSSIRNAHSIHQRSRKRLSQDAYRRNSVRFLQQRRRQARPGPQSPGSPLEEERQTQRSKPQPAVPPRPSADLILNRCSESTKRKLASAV
Autophagy HCS: modulators of autophagy | MEF GFP-LC3 puncta imaging; test concentration mostly 10 µM | calls only at 10 µM (by protocol) | actives 0.98% (n = 190,000) | AID 463193;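 active means percentage of spot-positive cells more than 3 SD above its plate mean, without a fluorescence outlier flag or 80% toxicity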;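 further: spot-positive cell cutoff set from DMSO-treated cells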
Redox H2O2 prof: compounds producing H2O2 with reducing agent – biochemical, NIH compound library profiling, artefact control for MLSCN library redox annotation, primary screen. actives 0.03% (n = 200,000). activation, % at 10 µM. DTT-dependent redox cycling H2O2, phenol red/HRP absorbance; 100% = 100 µM peroxide control, 0% = buffer;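 active means activation of at least 50% relative to the plate's high and low controls in the primary single-dose screen; inactive means activation below 50%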;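 further: compound incubated with DTT at 0.8 mM final as the reducing agent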
Arbovirus inh: arbovirus infection inhibition | arbovirus infection cell-based antiviral screen | inhibition, % at 10 µM | actives 0.37% (n = 200,000); in the data active means inhibition above about 30%
Ins promoter up: MIN6 insulin promoter up-regulation | MIN6 insulin promoter-GFP reporter, high-content imaging; hits give high values | z-score at 5 µM | actives 0.3% (n = 190,000) | AID 1625;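 active means z-score above 3 at 5 µM with at least 500 cells counted in the well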
Efa HMGR inh: inhibitors of class II HMG-CoA reductase from Enterococcus faecalis; inhibition, % at 10 µM; actives 0.41% (n = 190,000); AID 1066; purified E. faecalis HMGR, NADPH absorbance 340 nm kinetic;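 active means inhibition above a set limit, the median over all tested compounds plus 3 SD, cut at about 9.5% in these data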;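 further: enzyme runs in reverse so mevalonate oxidation gives rising NADPH absorbance; 0% = complete reaction with DMSO and 100% = background rate lacking mevalonate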
Starred values were filed as active, the others as inactive; i = inactive; nt = not tested or not shown; + = active, no number.

SMILES	p47phox inh	Autophagy HCS	Redox H2O2 prof	Arbovirus inh	Ins promoter up	Efa HMGR inh
Cc1nn(C)c2ncc(C(N)=O)c(Oc3ccc(Cl)cc3)c12	-4	nt	nt	nt	0.35	nt
O=C(NCc1ccccc1)C1CC2CCCC(C1)C2=O (centres undefined)	-19	i	1	-7	1	-6
CCOC(=O)c1cc(-c2ccc(F)cc2)n(CC(=O)NC(C)CC)c1C (centres undefined)	-9	i	0	-3	-1.4	-2
CCOc1ccc(-n2c(SCC(=O)Nc3cc(OC)c([N+](=O)[O-])cc3C)nc3ccccc32)cc1	-53	i	1	54*	-0.62	-5
Cc1ccc(C(O)c2nc3ccccc3n2C(C)C)cc1 (centres undefined)	71*	i	4	1	0.15	1
CCOc1ccc(C2CC(c3c(O)c4ccccc4oc3=O)=NN2c2ccccc2)cc1OC (centres undefined)	-14	+	0	0	nt	-6
COc1cc(-n2c(=O)c3ccccc3n(Cc3ccccc3)c2=O)cc(OC)c1OC	12	i	-3	7	-0.11	7
CCOC(=O)c1nnc(-c2cccs2)nc1NC(C)C	2	i	1	10	nt	-6
COc1cc(NC(=O)COc2ccccc2[N+](=O)[O-])ccc1NC(=O)c1cccs1	52*	i	2	-3	0.07	-1
CCOc1ccc(NC(c2ccccn2)c2oc(CO)cc(=O)c2O)cc1 (centres undefined)	48*	i	-2	2	0.2	-3
CSc1ccc(CN2CCC(CO)(Cc3ccc(Cl)cc3)CC2)cc1	-17	+	-2	-2	nt	-3
Cc1ccc2nc(SCC(=O)NCc3cccs3)[nH]c2c1	-2	i	-3	1	1.3	-5
CCn1nc(-c2ccccc2)c2nc3ccccc3nc21	-5	+	-12	-3	1.6	4
CCOC(=O)Cc1c(Sc2ccccc2)c2cc(C)ccc2n1C	-6	i	0	26	-0.18	0
N#Cc1cc(-c2ccccc2)nn1-c1ccccc1	34*	i	-1	-4	0.18	-4
COc1ccc(N(CC(=O)N2CCc3ccccc32)S(=O)(=O)c2c(C)n[nH]c2C)cc1	0	i	0	5	-0.45	-1
O=C(O)c1ccc(N2C(=O)/C(=C/c3ccc(-c4ccc([N+](=O)[O-])cc4)o3)C=C2c2ccccc2)cc1	-39	i	1	106*	-1.4	2
NC1=NC[C@H](Cc2ccc(O)cc2)N1CCc1cccc2ccccc12	63*	nt	nt	nt	0.69	nt
CCOc1ccc(C(=O)NC(=S)Nc2ccc(NC(=O)c3ccco3)c(C)c2)cc1[N+](=O)[O-]	-3	i	0	-4	0.05	2
Cc1cc2nc3c(nc2cc1C)C1(C(=O)N(C)C)CCC3(C)C1(C)C (centres undefined)	-7	i	0	-3	-1	1
Cc1ccc(NC2=C/C(=N/S(=O)(=O)c3cccs3)c3ccccc3C2=O)cc1C	36*	i	-1	-12	0.43	1
COC(=O)c1c(NC(=O)c2ccc(C)o2)sc2c1CCCCC2	-16	i	1	5	0.48	-6
Cc1ccc(-n2c3c(c(=O)[nH]c2=O)C(C(F)(F)F)(C(F)(F)F)NC(=O)N3)cc1	-1	i	2	1	3*	-1
Cc1cc(NC(=O)NC(C(F)(F)F)C(F)(F)F)no1	nt	i	1	0	1.3	-1
Cc1[nH]c2ccccc2c1/C=N/Nc1nc(Nc2ccc(F)cc2)nc(N2CCOCC2)n1	-41	+	2	-45	-0.48	-1
SMILES	p47phox inh	Autophagy HCS	Redox H2O2 prof	Arbovirus inh	Ins promoter up	Efa HMGR inh
Cc1cccc(C)c1Nc1nnc(SCc2nc3ccccc3c(=O)[nH]2)s1	-12	i	0	3	0.34	-2
CCCCn1c(=O)[nH]c(=O)c2c1nc(-c1cc3c(cc1Br)OCO3)n2C	1	i	0	20	-0.88	-3
CCN1/C(=C/c2cc[n+](CCCS(=O)(=O)[O-])c3ccccc23)Sc2ccccc21	-88	i	-3	3	6.1*	-12
COc1cccc(S(=O)(=O)NCc2ccc(C(=O)Nc3ccc(Cl)c(Cl)c3)cc2)c1	-22	i	0	14	3.1*	-3
O=C(O)c1cncc(C#CCC2CCCCC2)c1	0	nt	nt	nt	-0.08	nt
Cc1[nH]c2ccccc2c1C(=O)CSc1nc2ccccc2c(=O)n1CCCN1CCOCC1	-37	i	0	-10	-1.2	-2
Cc1ccc2nc(N3C(=O)C(O)=C(C(=O)c4ccc(C)o4)C3c3cccc(O)c3)sc2c1 (centres undefined)	-56	i	0	76*	0.01	-4
N#Cc1c(-c2ccco2)nc(SCC(=O)Nc2ccc(S(N)(=O)=O)cc2)[nH]c1=O	-7	i	0	32*	-0.47	1
CC(=O)N1C(=O)C(=C2C=C(C)OC(C)=C2)c2ccccc21	-58	i	-1	-9	-0.61	-4
C=CCNCCCCOc1ccc(OCc2ccccc2)cc1	5	+	0	-28	-0.45	-1
COc1ccc(NS(=O)(=O)c2cc(NC(=O)/C=C/c3cccs3)ccc2N2CCOCC2)cc1	-41	i	0	64*	-0.31	-3
CN1C(=S)N(c2cccnc2)C(=O)/C1=C\c1ccc(N(C)C)cc1	86*	i	0	-5	nt	0
Cc1cccc2cc(CN(Cc3ccco3)C(=O)N3CCCC3)c(=O)[nH]c12	nt	nt	nt	nt	-1.1	nt
COCCNC(=O)C(c1ccccc1)N(C(=O)Cn1nnc2ccccc21)c1cccnc1 (centres undefined)	-3	i	0	-6	0.09	-2
O=c1[nH][nH]c(=S)n1-c1ccccc1C(F)(F)F	60*	nt	nt	nt	-0.16	nt
COc1ccc(N2CC(NC(=O)N3CCc4ccccc43)CC2=O)cc1OC (centres undefined)	0	i	0	6	0.54	1
CCc1ccc(N/C(N)=N/c2nc(CSc3ccccn3)cc(=O)[nH]2)cc1	-5	i	0	-20	-1.1	-4
C=CCN1C(=O)/C(=C2/C(=O)N(CC(=O)O)c3ccccc32)S/C1=N/c1nccs1	-25	i	2	3	0.57	-5
COc1ccc(C(=O)COC(=O)c2ccc(OC)c(OC)c2)cc1OC	96*	i	0	-7	0.28	0
CCOc1ccc(N2C(=O)c3ccc(C(=O)OCC(=O)N(CC)C4CCS(=O)(=O)C4)cc3C2=O)cc1 (centres undefined)	44*	i	0	2	0.23	-6
COCCCNCCCCOc1ccc(OCc2ccccc2)cc1	2	i	-1	-42	-0.58	3
O=C1c2ccccc2C(=O)N1CCCCSc1nnc2ccccn12	133*	i	-1	3	0.23	-3
Cc1cc(C)c2nc(SCC(=O)N3CC(=O)Nc4ccccc43)c(C#N)cc2c1	-144	+	1	-21	nt	-1
CN1CCN(NC(=O)c2ccc(Br)c(S(=O)(=O)N3CCOCC3)c2)CC1	-9	i	0	11	0.22	-3
CCOC(=O)N1CCC(NC(=O)c2ccc3nc4ccccc4c(=O)n3c2)CC1	39*	i	3	1	0.4	2
